In all, about 3,400 compounds went through this assay and about 840 (25%) were called active. About 11% were inconclusive and are not listed. Not all results are given here. Measured potencies and affinities stand elsewhere. A number with no mark means an inactive call.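 How the source made its calls: active means fitted half-maximal concentration of signal decrease at or below twice the sample's top tested concentration; inconclusive means flat curve between -70 and -30 percent, or poor fit; inactive means flat within 30 percent, signal rise, or potency above limit.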

This assay can be described thus: inhibitors of Toxoplasma growth in IFN-γ-primed HeLa – cell-based, ME49Luc, luciferase, 72 h, dose response (AID 1259418). The settings on record: T. gondii ME49Luc in IFN-y HeLa, active compounds read low, -100% = high-dose IFN-γ control wells; at 19.5 µM unless noted.
Regarding `O=C(Nc1ccccc1)Nc1ccc(-c2nc(-c3ccccc3)co2)cc1`, the max activity was 51.3%.
With `COc1cccc(-c2nc3c(s2)CN(S(=O)(=O)c2ccc(OC)c(OC)c2)CC3)c1`, the max activity was 6.21% [at 10 µM].
As for `COc1ccccc1-c1nc(C)c(-c2ccc(SCc3ccc(C)cc3)nn2)s1`, the figure is -14.3%; as for `COc1ccc(C(=O)N2CCC[C@@H]2C(=O)NCCc2csc(-c3ccccc3)n2)cc1`, -13.9%.
Under `CCc1ccc(S(=O)(=O)N2CCc3nc(-c4ccc(OC)cc4)sc3C2)cc1` stands 9.57%.
Under `CCOc1ccc(CC(=O)N2CCC3(CC2)Nc2ccc(C)c(C)c2-n2cccc23)cc1OCC` stands -7.59% [at 0.35 µM]; under `CCC(CC)C(=O)N1CCC(C(=O)NCCc2csc(-c3ccccc3)n2)CC1`, 5.84% [at 5 µM].
With `COc1ccc(C(=O)Nc2ccc3c(c2)CCC(=O)N3C)c(C)c1`, the max activity is 42.4%.
Under `COc1cccc(C#Cc2ccc([C@H]3[C@@H](C#N)N(C(=O)c4ccccn4)[C@@H]3CO)cc2)c1` stands 11.2% [at 10 µM]; under `N#C[C@H]1[C@H](c2ccc(C#Cc3ccccc3F)cc2)[C@@H](CO)N1C(=O)c1cccnc1`, -13.1% [at 2.35 µM].
Under `CCOC(=O)C1CCC(CNC(=O)Nc2ccc(-c3nc(-c4ccccc4)co3)cc2)CC1` (centres undefined) stands -11.7% [at 5 µM].
On to `N#CCSC1=Nc2ccccc2C2=NC(CC(=O)NCc3ccc(F)cc3)C(=O)N12` (centres undefined), for which the max activity was 44.3%.
For `Cc1cccc(CNC2=NCCNC23CCN(S(=O)(=O)c2ccc4c(c2)CCCC4)CC3)c1`, the max activity is 20.3% [at 10 µM].
As to `O=S(=O)(c1ccc2c(c1)CCCC2)N1CCC2(CC1)NCCN=C2NCc1cc(F)cc(F)c1`, the max activity was 16.7%.
Turning to `COc1ccc(CNC2=NCCNC23CCN(S(=O)(=O)c2ccc4c(c2)CCCC4)CC3)cc1`, the max activity was -31.9%.
As for `Cc1nc(-c2ccc(F)cc2)sc1-c1ccc(SCc2cccc3ccccc23)nn1`, the figure is -8.89% [at 10 µM].
As for `COc1ccccc1-c1nc(C)c(-c2ccc(SCc3cc(C)ccc3C)nn2)s1`, the figure is -11.2% [at 0.35 µM]; as for `Cc1ccc(-c2coc(-c3ccc(NC(=O)C4CCCCC4)cc3)n2)c(C)c1`, -13.8%.
Take `Cc1oc(-c2cccc(Cl)c2)nc1Cn1nnc(-c2nc(-c3ccncc3)no2)c1C`: the max activity was -5.43% [at 1.35 µM].
On to `COc1ccc(-c2nc(Nc3cccc(SC)c3)c3ccccc3n2)cc1`, for which the max activity was 8.11% [at 0.35 µM].
On to `COC(=O)c1ccc(NC(=O)Nc2ccc(-c3nc(-c4cc(C)ccc4C)co3)cc2)cc1`, for which the max activity was -6.97% [at 0.68 µM].
Under `COc1ccc2c(c1)NC1(CCN(C(=O)Cc3ccc(F)cc3)CC1)c1cccn1-2` stands 12.9% [at 0.35 µM]; under `CCn1cc(NC(=O)c2cccc(CN3C[C@@H](C)O[C@@H](C)C3)c2)nn1`, 30.6%; under `CC(C)CN(C[C@@H](O)[C@H](Cc1ccccc1)NC(=O)O[C@H]1CO[C@H]2OCC[C@H]21)S(=O)(=O)c1ccc(N)cc1`, 7.57%.
Under `CCc1nc(OCC(=O)Nc2cccc(OC)c2)c2ccccc2n1` stands 13.8% [at 0.16 µM]; under `O=C(c1ccc2c(=O)n(CCC3=CCCCC3)c(=S)[nH]c2c1)N1CCC(O)(c2cccc(C(F)(F)F)c2)CC1`, -24.9% [at 10 µM]; under `O=C(CCCCCn1c(=S)[nH]c2cc3c(cc2c1=O)OCO3)N1CCC(O)(c2cccc(C(F)(F)F)c2)CC1`, -29.1% [at 10 µM].
As for `CCCn1c(=S)[nH]c2cc(C(=O)N3CCC(O)(c4cccc(C(F)(F)F)c4)CC3)ccc2c1=O`, the figure is 18.8% [at 0.16 µM].
As to `Cc1cccc(C2=NC3(CCN(C(=O)c4ccc(C(C)(C)C)cc4)CC3)NC2=O)c1`, the max activity is 16.7% [at 2.6 µM].
Under `COc1ccccc1-c1nc(Cn2nnc(-c3nc(-c4ccccn4)no3)c2C)c(C)o1` stands 50.4%; under `C=CCN1C(=O)CC[C@H]2[C@@H]1CCN2S(=O)(=O)CC`, 48.3%.
In the case of `Cc1ccc(CSc2ccc(-c3sc(-c4ccc(F)cc4)nc3C)nn2)cc1`, the max activity is 12.3% [at 0.16 µM].
As for `Cc1cc(C)c2c(=O)n(Cc3nc(-c4ccc(C(C)C)cc4)oc3C)c(=O)n(-c3ccccc3)c2n1`, the figure is -13.2% [at 5 µM].
Under `CCCN1CCc2nc(SCc3nc(-c4cccc(Cl)c4)oc3C)[nH]c(=O)c2C1` stands 10.2% [at 0.68 µM]; under `COCC1COCCC12CCN(C(=O)c1ccc(C)nc1)CC2` (centres undefined), 18.7%; under `Cc1ccc(NC(=O)N2CCc3nc(-c4ccccc4)sc3C2)cc1C`, -7.49% [at 2.6 µM].
In the case of `Cc1cccc(-c2nc(Cn3nnc(-c4nc(-c5cccc(C(F)(F)F)c5)no4)c3C)c(C)o2)c1`, the max activity was 8.75% [at 1.35 µM].
With `O=C(Nc1ccc(-c2nc(-c3ccccc3)co2)cc1)Nc1ccc2c(c1)OCO2`, the max activity is 19.1% [at 0.16 µM].
Under `Cc1ccccc1NC(=O)CN1CCC2(CC1)N=C(c1ccc(Cl)cc1)C(=O)N2` stands -13.7% [at 1.35 µM]; under `O=C(NCCc1c[nH]c2ccccc12)C1CCN(c2ncnc3c2oc2ccccc23)CC1`, 11.9% [at 0.68 µM]; under `COc1ccc(-c2nc(N3CCN(c4ccc(F)cc4)CC3)c3ccccc3n2)cc1`, 13.7% [at 10 µM].
As for `CCn1nnc2c(NCCSc3c[nH]c4ccccc34)ncnc21`, the figure is -13.5% [at 0.68 µM].
In the case of `COc1ccc(-n2ncc3c(NC4CCCCCCCCCCC4)ncnc32)cc1`, the max activity is 21.4% [at 1.35 µM].
Under `Cc1cccc(-c2nc(CSc3nc4c(c(=O)[nH]3)CN(Cc3ccc(Cl)cc3)CC4)c(C)o2)c1` stands 23.2% [at 0.16 µM].
As for `O=S(=O)(c1ccc(Cl)s1)N1CCC2(CC1)NCCN=C2NC1CCCC1`, the figure is 13.4%; as for `O=S(=O)(c1cccs1)N1CCC2(CC1)NCCN=C2NCc1ccccc1F`, -35.7%.
As to `COc1ccccc1CNC1=NCCNC12CCN(S(=O)(=O)c1cccs1)CC2`, the max activity is -16.5% [at 0.68 µM].
Under `CCc1ccc(S(=O)(=O)N2CCC3(CC2)NCCN=C3NCc2ccccc2OC)cc1` stands 11.2% [at 0.16 µM]; under `COC[C@H]1CN(CC2CC2)C[C@@]12CCN(CCc1ccccc1)C2`, 24%; under `CCCN1CCc2nc(SCc3nc(-c4ccc(OC)cc4OC)oc3C)[nH]c(=O)c2C1`, 66.7%.
As for `COc1ccc(-c2nc(Nc3ccc(C)c(C)c3)c3ccccc3n2)cc1`, the figure is 21.6% [at 0.16 µM]; as for `CC1(C)C2CCC1(CS(=O)(=O)O)C(=O)/C2=C\c1ccc(/C=C2/C(=O)C3(CS(=O)(=O)O)CCC2C3(C)C)cc1`, 14.9%.
Under `CCn1c(C2CCCN(C(=O)CCN3CCCCCC3=O)C2)nn(C)c1=O` (centres undefined) stands 20.9%; under `CN1C(=O)CCc2cc(NC(=O)c3ccnn3C)ccc21`, 26.8%; under `Cc1cc2cc(CNc3ncnc4c3nnn4C)ccc2[nH]1`, 9.49% [at 10 µM].
For the compound `COc1ccc(C)cc1NC(=O)Nc1ccc(-c2nc(-c3cccc(Br)c3)co2)cc1`, the max activity is -11.7% [at 0.35 µM].
Under `CC1CCCCN1CCNS(=O)(=O)c1cc(-c2nc(C(C)(C)C)cs2)cs1` (centres undefined) stands -20.5%; under `COc1ccc(-c2nc(N3CCC(Cc4ccccc4)CC3)c3ccccc3n2)cc1`, 16.4%; under `Cc1ccc(-c2coc(-c3ccc(NC(=O)Cc4cccs4)cc3)n2)cc1`, -53.8% [at 0.68 µM].
As for `COc1cccc(CNC2=NCCNC23CCN(S(=O)(=O)c2ccc(C(C)C)cc2)CC3)c1`, the figure is -13.5% [at 0.35 µM].
Under `Cc1nc(CCNC(=O)[C@H]2CCCN2S(=O)(=O)c2ccc(C(C)(C)C)cc2)cs1` stands 7.93% [at 5 µM].
For the compound `CCCCC(=O)N1CCC(C(=O)NCCc2csc(-c3ccccc3)n2)CC1`, the max activity is 6.78% [at 2.6 µM].
As for `CCc1nc(OCC(=O)Nc2ccc3c(c2)OCO3)c2ccccc2n1`, the figure is 23.2% [at 10 µM]; as for `CCOC(=O)C1CCCN(S(=O)(=O)c2cc(-c3nc(C)c(C)s3)sc2C)C1` (centres undefined), 14.9% [at 0.16 µM].
As for `COc1ccc2c(c1)NC1(CCN(C(=O)c3ccc(C(C)(C)C)cc3)CC1)c1cccn1-2`, the figure is -6.3% [at 0.35 µM]; as for `CN1C(=O)CCc2cc(NC(=O)C3CCCO3)ccc21` (centres undefined), 17.1%.
On to `COc1ccc(N(Cc2nc(-c3ccccc3)oc2C)S(=O)(=O)c2cccs2)cc1`, for which the max activity is 14.6%.
Turning to `COc1cccc(-c2nc(CN(c3ccc(C)cc3)S(=O)(=O)c3cccs3)c(C)o2)c1OC`, the max activity is 2.85%.
As for `CCOc1ccc(N(Cc2nc(-c3ccccc3OCC)oc2C)S(=O)(=O)c2cccs2)cc1`, the figure is 8.57% [at 10 µM].
Under `COc1ccccc1-c1nc(Cn2nnc(-c3nc(-c4ccc(SC)cc4)no3)c2C)c(C)o1` stands 10.9% [at 0.16 µM].
In the case of `CCOc1ccc(NC(=O)Nc2ccc(-c3nc(-c4cc(C)ccc4C)co3)cc2)cc1`, the max activity is -9.48% [at 1.35 µM].
Turning to `CCN1Cc2c(C(=O)Nc3ccc(C)cc3)ncn2-c2ccccc2S1(=O)=O`, the max activity was 5.65%.
As for `CN1[C@H](CO)[C@@H]2c3ccccc3N(C(=O)C3CCCCC3)C[C@@H]21`, the figure is 65.5%.
As for `CC(C)n1c(C(=O)Nc2cccc(F)c2)nc2c1CCN(Cc1ccccc1)C2`, the figure is 12.5%.

These data come from PubChem BioAssay AID1259418 (Broad Institute, 2018).
